Only a selection was taken, and hits are over-represented in it overall.
Pf Dd2 growth: blocks in vitro growth of P. falciparum Dd2; P. falciparum Dd2 growth, SYBR Green, 72 h; Potency, µM (titrated, usually from 28.9 µM), inactives show at the top dose activity, negative = inhibition, usual class: inhibitors; hit rate 4.3% among 120,000; AID 1347417; active = well fitted inhibition curve with a large enough effect;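 also: plate controls were DMSO vehicle for no effect and reference drug for full effect; nearly all actives have a fitted effect of over 65% in size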
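Infected erythrocytes (Dd2, 0.3% parasitemia, 2.5% hematocrit final) are added to compound in RPMI-1640/Albumax II medium, grown 72 h at 37C in low oxygen, then lysed with saponin/Triton-X containing SYBR Green and read by fluorescence.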
An asterisk follows results filed as active; i = inactive; ! = repeats disagree; [ ] = dose if it differs, or a comment. Potency is read from the fitted curve at half-maximal effect.

SMILES	Pf Dd2 growth
COCCNc1ncccc1-c1noc([C@@H]2CCCN2C2CCOCC2)n1	i
O=C(CC1CCCN(c2cn[nH]c(=O)c2)C1)NCc1cccs1 (configuration not stated)	50.3%
CCOC(=O)c1ccc(N2C(=O)c3n[nH]c(-c4cccs4)c3C2c2ccc(CC)cc2)cc1 (configuration not stated)	10µM*
COc1ccc(Cl)cc1C(=O)NCC(c1ccc(N(C)C)cc1)N1CCOCC1 (configuration not stated)	33.0%[5.79 µM]
CNC(=O)N1C[C@@H](CN(C)C)[C@H](NC(=O)c2cc(C)cc(C)c2)C1	3.5%
Cc1ccsc1CN1CCc2nc(N3CCN(C)CC3)[nH]c(=O)c2CC1	i[5.79 µM]
Cc1ccc(-n2c(C)cc(/C=C(\C#N)C(=O)Nc3ccc(C)c(C)c3)c2C)cc1	2.1%
COc1ccc(OC2CN([S+](=O)([O-])c3ccccc3)C2)cc1	i
COc1ccccc1CCN1CCCC(CN(C)C(=O)Nc2ccccc2)C1 (configuration not stated)	2.24µM*
COc1ccc(-n2c(C)c(C(C)=O)c3cc(OC(=O)COc4ccccc4)ccc32)cc1	-18.1%
Cc1cc(C)cc(NC(=O)Cn2c(=O)n(CC(=O)NCCc3ccccc3)c(=O)c3ccccc32)c1	6.2%
CCOc1ccc(NC(=O)CSc2nc(-c3cccc(Cl)c3)nc3c2Cc2c(CO)cnc(C)c2O3)cc1	6.6%
COCc1nnc(NC(=O)C2c3ccccc3C(=O)N(CC(C)C)C23CCCCC3)s1 (configuration not stated)	3.55µM*
O=C(CCC1CCCC1)N1CCC(Cc2nc(C3CC3)n[nH]2)CC1	i
CCOc1ccc(C(=O)Nc2ccc(-c3nnc4n3CCCCC4)cc2)cc1OCC	-18.1%
CC(C)CNC(=O)N1CC[C@H]2C(=O)NCCCCCCN(Cc3ccncc3)[C@@H]2C1	0.7%
O=C1Nc2ccccc2CN(CC2CCOCC2)C12CCNCC2	12.8%
O=C([C@@H]1C[C@@H](c2ccc(F)cc2)N(Cc2ccccc2)C1)N1CCN(c2ccccn2)CC1	7.08µM*
Cc1ccc(-n2c(SCC(N)=O)nc3c([nH]c4ccccc43)c2=O)cc1	i
Fc1ccc(C2Cn3nnc(-c4nc(-c5cccnc5)no4)c3CO2)cc1 (configuration not stated)	i
Cc1cccc(N2Cc3c(NCc4ccc5c(c4)OCO5)ncnc3N(C)CC2=O)c1	-28.0%
CCn1c(C2CCCN(C(=O)Cc3c[nH]c(=O)n(C)c3=O)C2)nn(C)c1=O (configuration not stated)	13.6%
CN(C(=O)C1CCN(c2ncnc3c2nc2n3CCCCC2)CC1)c1ccccc1F	-19.5%
CCn1c(CO)nnc1C1CC(NC(=O)c2nn(C)c(C)c2Cl)C1 (configuration not stated)	-20.9%
CC(=O)Nc1ccc(NC(=O)CC2Sc3ccccc3NC2=O)cc1 (configuration not stated)	16.0%
SMILES	Pf Dd2 growth
NC(=O)N1CCCC(C(=O)N2CCN(Cc3cccc(O)c3)CC2)C1 (configuration not stated)	8.4%
O=C(NCC1CCN(c2cc(-c3ccccc3)[nH]n2)CC1)c1ccc[nH]1	-24.5%
Cc1ccc(CNC(=O)CN(c2ccc(C)cc2)S(=O)(=O)c2c(C)nn(C)c2C)cc1	29.1%
CN(C)c1ccc(C(=O)N[C@H]2C[C@H]3C(=O)NC[C@@H](CCC(=O)NCc4ccccc4)N3C2)cc1	i
Cc1ccccc1Nc1c(-c2ccc(Cl)s2)nc2c(C)cccn12	-10.7%
O=C(c1ccccn1)N1CCCC2(COc3ccccc3[S+](=O)([O-])N2)C1 (configuration not stated)	15.7%
COc1ccc(N2CCN(C(=O)c3cc4c(=O)n(Cc5ccccc5)ccc4nc3C)CC2)cc1	-16.3%
CC(C)NC(=O)NCc1nnc2n1C(C(=O)NCc1ccc(F)cc1)CC2 (configuration not stated)	26.1%
COc1cccc(CNC(=O)C(=O)Nc2ccc3nc4n(c(=O)c3c2)CCCCC4)c1	-9.1%
OCc1cc(CC2(NCc3cc4ccccc4o3)COC2)no1	13.4%[44.1 µM]
CCOC(=O)c1c(C)[nH]c(C)c1S(=O)(=O)N1CCCC(C(=O)NCc2ccc(C)cc2)C1 (configuration not stated)	i
Cc1cccc(C(=O)N2CC[C@@](C)(O)[C@@H](Cc3ccccc3)C2)c1C	-14.3%
CN1CC2(CCN(C(=O)c3ccccc3F)CC2)CC(c2ccccc2)C1=O (configuration not stated)	-10.6%
CC(C)c1ccc(C(C)NC(=O)CN2CCCc3nc(-c4ccccc4)ncc3C2=O)cc1 (configuration not stated)	i
Clc1cnccc1CN1CCNc2cnc(-c3ccccc3)cc2C1	i
Cc1cccc(C(=O)N2CCN(C3CCN(C)C3=O)CC2)c1 (configuration not stated)	1.3%
N#Cc1cccc(CN2CC[C@H]3C(=O)NCCCCCCN(Cc4ccncc4)[C@@H]3C2)c1	12.6µM*
COc1ccc(OC)c(NC(=O)C2CCCN(S(=O)(=O)c3c(C)nn(C)c3C)C2)c1 (configuration not stated)	i
CC(C)Oc1cc(F)cc(-c2cc(NCCO)ncn2)c1	-22.1%
Cc1noc(C)c1C(=O)N1CCN(C2CCNCC2)C(=O)C1	27.6%
O=C(Cn1nc2n(c1=O)CCCC2)Nc1cccc(Br)c1	50.4%
Oc1ccccc1CNC1(Cc2cc(-c3ccccn3)on2)COC1	-20.4%[44.1 µM]
CN(Cc1ccc(F)cc1)Cc1cccn1C	-28.8%[44.1 µM]
COc1cccc(N2C(=O)NC(=NC3CCCCC3)C23CCN(C(=O)OCc2ccccc2)C3)c1 (configuration not stated)	i
O=C(NCCCN1CCCCCC1)c1ccc2c(c1)sc1nc(-c3ccccc3)cn12	10µM*
SMILES	Pf Dd2 growth
COc1cccc(N2C(=O)NC(=NC3CCCCC3)C23CCCN(C(=O)c2ccccc2F)C3)c1 (configuration not stated)	48.9%
COc1cccc(N2C(=O)NC(=NC3CCCCC3)C23CCCN(CCC(C)C)C3)c1 (configuration not stated)	11.2µM*
O=C(NCCN1CCCCC1)C1CCN(C(=O)N2CC3CC(C2)[C@H]2CCCC(=O)N2C3)CC1 (some centres not stated)	6.8%
COc1ccc(-n2c(-c3ccco3)nc3c(cnn3-c3ccc(Cl)cc3)c2=O)cc1	10µM*
CCN1CCN(CCNC(=O)[C@H]2CCC[C@H]2NC(=O)c2ccncc2)CC1	6.2%
CCOC(=O)N1CCc2c(sc(NCc3cccs3)c2C(=O)Nc2cc(Cl)ccc2OC)C1	8.91µM*
COc1ccc(NC(=O)CCC2CCCN(C(=O)C3=C(C)OCCO3)C2)cc1Cl (configuration not stated)	3.16µM*
CCCN1CC(Oc2ccc(-c3noc(-c4cccnc4)n3)cc2)C1	-11.1%
CC1=C[C@@H](CNC(=O)CC(C)(C)CC(=O)O)[C@H](C(C)C)C[C@H]1Cc1nc2ccc(F)cc2[nH]1	i
CCC1CCCCN1CCCNC(=O)c1ccc2c(c1)sc1nc(-c3ccc(F)cc3)cn12 (configuration not stated)	1µM*
O=C1c2cc(N3CCOCC3)nc(-c3cccc(F)c3)c2CN1CC1CC1	i
CN(Cc1ccccc1)C(=O)c1cccc2c1CCN2C(=O)Nc1ccccc1	6.31µM*
COCC1CCN(Cc2cc3cc4c(cc3nc2-c2ccc(Cl)cc2)OCO4)C1 (configuration not stated)	i
Cc1ccc(NC(=O)C(C)Sc2nc(=O)cc(N)n2-c2ccccc2)cc1 (configuration not stated)	20.6%
CCCNC(=O)N1CCC(N2C(=O)[C@H](OC)[C@@H]2c2ccncc2)CC1	1.0%
Cc1cccc(NC(=O)Cn2c(=O)n(CC3CCC(C(=O)NCCc4ccccc4)CC3)c(=O)c3ccccc32)c1 (configuration not stated)	11.2µM*
CCN(Cc1c(O)cccc1OC)CC1CCN(CCc2ccccc2C)CC1	15.8µM*
CCOc1cc(-c2cc(C(=O)O)c3c(-c4ccccc4)[nH]nc3n2)ccc1O	-2.6%
Cc1c(F)cccc1NC(=O)Nc1cccc(-c2nnc3n2CCCC3)c1	i
Cc1c(C(=O)NC[C@H]2C[C@@H]3C=C[C@H]2C3)sc2ncnc(NCCc3ccccn3)c12	-16.2%

Assay outcomes (PubChem BioAssay)
